Test results: PubChem BioAssay (Tox21)
Several values for one entry are separate records, joined by “and”; a condition that tells them apart may be missing. Equal entries are not always repeated. Inconclusive results are not listed. Entries that show only a call come without a potency. Where a structure was tested more than once in an assay, its records may differ in their call. Activity calls are given as the source filed them. Unless noted, calls follow the shape of the dose curve; as a rule, active = well fitted curve in the direction sought with a large enough effect in the repeat runs; inconclusive = weak or mixed curves; inactive = no such curve, though single readings can be large; an effect the other way counts as inactive or inconclusive.

Tests used:
[1] = molecular target: Luciferin 4-monooxygenase (Photinus pyralis) (UniProt P08659); assay: qHTS assay to identify small molecule inhibitors of firefly luciferase (AID 1224835); also: nearly all actives have a fitted effect of over 25% in size
Chain of Luciferin 4-monooxygenase (Photinus pyralis) (P08659 whole entry, looked up): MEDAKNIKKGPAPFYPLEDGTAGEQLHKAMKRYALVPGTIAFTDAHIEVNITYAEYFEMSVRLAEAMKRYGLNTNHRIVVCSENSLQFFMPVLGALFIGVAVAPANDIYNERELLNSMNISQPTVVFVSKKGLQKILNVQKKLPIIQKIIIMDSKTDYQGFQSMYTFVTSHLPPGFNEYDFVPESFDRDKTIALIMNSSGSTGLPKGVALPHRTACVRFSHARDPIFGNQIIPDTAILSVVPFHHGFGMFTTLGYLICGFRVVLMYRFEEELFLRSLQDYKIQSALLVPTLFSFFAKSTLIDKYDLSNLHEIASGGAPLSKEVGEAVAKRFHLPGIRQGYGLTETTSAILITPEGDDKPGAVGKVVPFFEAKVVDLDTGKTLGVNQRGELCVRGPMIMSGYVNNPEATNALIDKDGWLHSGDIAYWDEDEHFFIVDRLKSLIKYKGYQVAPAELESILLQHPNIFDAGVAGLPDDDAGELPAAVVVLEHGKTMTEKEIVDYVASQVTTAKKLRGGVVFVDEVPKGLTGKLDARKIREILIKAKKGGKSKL
In short: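 Inhibition of purified Photinus luciferase is measured by luminescence. Substrate levels (D-luciferin, ATP) sit at their KM values. Each compound is tested in a concentration series.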

[2] = qHTS assay to identify small molecule agonists of the constitutive androstane receptor (CAR) signaling pathway - cell viability counter screen (AID 1224836); also: nearly all actives have a fitted effect of over 45% in size
In short: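 HepG2-CYP2B6-hCAR, 2500 cells/well, 4 h pre-incubation; cpd 15 conc + PK11195 0.75 uM final; 23 h, 37 C/5% CO2; CellTiter-Fluor, fluorescence.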

[3] = qHTS assay to identify small molecule antagonists of the constitutive androstane receptor (CAR) signaling pathway - cell viability counter screen (AID 1224837); also: nearly all actives have a fitted effect of over 45% in size
In short: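 Using CellTiter-Fluor, viability is scored in HepG2 cells stably carrying hCAR and a 2.2kb CYP2B6 reporter after 23 hr compound exposure across 15 concentrations, with CITCO present at 50 nM.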

[4] = molecular target: Nuclear receptor subfamily 1 group I member 3 (Homo sapiens) (UniProt Q14994); assay: qHTS assay to identify small molecule agonists of the constitutive androstane receptor (CAR) signaling pathway (AID 1224839);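 also: HepG2 cells stably carrying human CAR and a CYP2B6 luciferase reporter; nearly all actives have a fitted effect of over 15% in size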
Chain of Nuclear receptor subfamily 1 group I member 3 (Homo sapiens) (Q14994 whole entry, looked up): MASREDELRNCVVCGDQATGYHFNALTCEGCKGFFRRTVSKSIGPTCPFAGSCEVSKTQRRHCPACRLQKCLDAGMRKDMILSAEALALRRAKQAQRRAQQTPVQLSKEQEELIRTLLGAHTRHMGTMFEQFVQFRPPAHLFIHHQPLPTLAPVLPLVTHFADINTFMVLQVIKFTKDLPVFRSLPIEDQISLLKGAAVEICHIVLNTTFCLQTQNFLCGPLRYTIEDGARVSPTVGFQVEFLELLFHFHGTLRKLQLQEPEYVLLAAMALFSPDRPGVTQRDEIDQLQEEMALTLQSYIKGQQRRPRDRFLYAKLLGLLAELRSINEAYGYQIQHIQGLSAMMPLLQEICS
In short: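 HepG2-CYP2B6-hCAR cells, 2500/well, 4 h pre-incubation; compounds 15 conc.; PK11195 0.75 uM final; 24 h, 37 C/5% CO2; ONE-Glo luciferase read.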

[5] = qHTS assay to identify small molecule antagonists of the estrogen related receptor signaling pathway with the pleiotropic PPARgamma coactivator (PGC) from Tox21 10K library - cell viability counter screen (AID 1224840; active = well fitted cell-killing curve with a large enough effect in the repeat runs, not every such curve was filed as active; also: nearly all actives have a fitted effect of over 40% in size; also: potency is read from the fitted curve at half-maximal effect)
In short: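 Here the PGC/ERR cells serve as a cytotoxicity control: they are exposed to compounds for 17.5 hours at 37 C, and live-cell signal is quantified using CellTiter-Fluor fluorescence.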

[6] = qHTS assay to identify small molecule antagonists of the estrogen related receptor signaling pathway with the pleiotropic PPARgamma coactivator (PGC) from Tox21 10K library (AID 1224841; call rule not given here; also: actives are mostly falling curves and most rising ones were filed inactive; nearly all actives have a fitted effect of over 50% in size)
In short: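 Each well held 2,000 PGC/ERR cells, pre-incubated six hours (37 C, 5% CO2). Test substances in DMSO were added by pin tool and left for 18 h at 37 C before luciferase detection by One-Glo.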

[7] = molecular target: Thyrotropin receptor (Homo sapiens) (UniProt P16473); assay: qHTS assay to identify small molecule agonists of the thyroid stimulating hormone receptor (TSHR) signaling pathway (AID 1224843; calls by dose curve; also: nearly all actives have a fitted effect of over 45% in size)
Chain of Thyrotropin receptor (Homo sapiens) (P16473 whole entry, looked up): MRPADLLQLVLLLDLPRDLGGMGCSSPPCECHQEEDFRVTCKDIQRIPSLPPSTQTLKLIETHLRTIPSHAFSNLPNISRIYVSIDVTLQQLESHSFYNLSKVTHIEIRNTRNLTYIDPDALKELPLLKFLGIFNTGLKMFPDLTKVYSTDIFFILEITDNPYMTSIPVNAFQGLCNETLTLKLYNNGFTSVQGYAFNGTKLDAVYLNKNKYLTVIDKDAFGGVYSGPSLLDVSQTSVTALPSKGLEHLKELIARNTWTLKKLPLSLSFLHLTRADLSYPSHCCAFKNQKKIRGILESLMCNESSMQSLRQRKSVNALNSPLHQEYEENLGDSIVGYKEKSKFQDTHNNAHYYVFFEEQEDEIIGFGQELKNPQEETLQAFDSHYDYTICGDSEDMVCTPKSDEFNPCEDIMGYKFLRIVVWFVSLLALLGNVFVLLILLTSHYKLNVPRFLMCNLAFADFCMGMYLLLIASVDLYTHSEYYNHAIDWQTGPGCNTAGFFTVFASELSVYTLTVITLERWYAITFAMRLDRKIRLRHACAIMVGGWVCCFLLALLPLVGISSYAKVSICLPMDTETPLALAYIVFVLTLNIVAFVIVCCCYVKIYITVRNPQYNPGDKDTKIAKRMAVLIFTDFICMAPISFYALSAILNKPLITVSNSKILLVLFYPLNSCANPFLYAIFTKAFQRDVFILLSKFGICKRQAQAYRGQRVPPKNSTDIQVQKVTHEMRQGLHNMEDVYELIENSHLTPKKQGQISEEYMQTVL
In short: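 HEK293 cells stably bearing the thyrotropin receptor were plated at 800 cells/well and challenged with compound (30 min, RT). Accumulated cAMP was quantified via cAMP-d2 competing for cryptate-tagged antibody.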

[8] = qHTS assay to identify small molecule agonists of the hypoxia (HIF-1) signaling pathway - cell viability counter screen (AID 1224844; calls by dose curve; also: nearly all actives have a fitted effect of over 50% in size)
In short: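 Multiplexed with the HRE beta-lactamase assay, this viability read used CellTiter-Glo luminescence (30 min, RT) on HRE-bla ME-180 cells treated 17 hrs with compounds in 0.5% dialyzed FBS medium.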

[9] = qHTS assay to identify small molecule agonists of H2AX (AID 1224845; active = well fitted activation curve with a large enough effect in the signal ratio in the repeat runs, not every such curve was filed as active; the % refers to the signal ratio)
In short: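 Phospho-H2AX Ser139 measured by HTRF (ex 320 nm; em 665 and 620 nm) after 24 hr antibody incubation. Compounds, 15 concentrations, 0.76% DMSO, were applied to CHO-K1 cells for 3hr at 37C before lysis.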

[10] = qHTS assay to identify small molecule agonists of the hypoxia (HIF-1) signaling pathway (AID 1224846; active = well fitted activation curve with a large enough effect in the signal ratio in the repeat runs, not every such curve was filed as active; the % refers to the signal ratio)
In short: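 Hypoxia-pathway activation was scored as increased beta-lactamase from an HRE-controlled reporter in ME-180 cells; plated at 2,000 cells per well with 0.5% dialyzed FBS, they were exposed 17 hrs to compounds and then given CCF4-AM.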

[11] = qHTS assay to identify small molecule antagonists of the estrogen related receptor (ERR) signaling pathway from Tox21 library (AID 1224848); also: nearly all actives have a fitted effect of over 50% in size; also: potency is read from the fitted curve at half-maximal effect
In short: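 Reading was by luminescence 30 min after ONE-Glo addition. Before that, ERR cells at 2,000 per well had rested 6 h at 37 C/5% CO2 and then received pin-tooled compounds in DMSO for 18 h at 37 C.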

[12] = qHTS assay to identify small molecule agonists of the estrogen related receptor (ERR) signaling pathway from Tox21 library (AID 1224849; calls by dose curve; also: nearly all actives have a fitted effect of over 15% in size); conditions: ERR reporter cell line, ONE-Glo luciferase, 18 h
In short: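 Six hours post-seeding at 37 C/5% CO2, ERR cells receive DMSO-solubilised compounds; after 18 h at 37 C, ONE-Glo reagent is applied and luminescence recorded.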

[13] = qHTS RealTime-Glo MT Cell Viability Assay in HepG2 cells - 24 hour (AID 1224867); also: nearly all actives have a fitted effect of over 50% in size
In short: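 Cell number in HepG2 cultures estimated from NanoLuc luminescence generated by metabolic reduction of a prosubstrate by living cells. The homogeneous, nonlytic format allowed repeated reads at 0, 8, 16, 24, 32 and 40 h of compound exposure.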

[14] = A CellTox Green Cytotoxicity Assay to monitor cytotoxicity in HEK293 cells - 0 hour (AID 1224869); also: nearly all actives have a fitted effect of over 50% in size
In short: (§1)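 Seeding of HEK293 cells together with cytotoxicity dye preceded a 5 h incubation at 37 C/5% CO2. Test compounds in DMSO were then added and fluorescence monitored across 40 h.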

[15] = qHTS RealTime-Glo MT Cell Viability Assay in HepG2 cells - 40 hour (AID 1224870); also: nearly all actives have a fitted effect of over 50% in size
In short: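 Real-time viability: cells seeded at 600 per well together with NanoLuc and cell-permeant prosubstrate, compounds added after 5 h incubation. Luminescence tracked at 0, 8, 16, 24, 32 and 40 h of exposure.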

[16] = A CellTox Green Cytotoxicity Assay to monitor cytotoxicity in HEK293 cells - 40 hour (AID 1224871); also: nearly all actives have a fitted effect of over 45% in size; also: potency is read from the fitted curve at half-maximal effect
In short: as §1

[17] = qHTS assay to identify small molecule agonists of the estrogen related receptor signaling pathway with the pleiotropic PPARgamma coactivator (PGC) from Tox21 10K library (AID 1224842); also: nearly all actives have a fitted effect of over 15% in size
In short: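 Luminescence from One-Glo (30 min, room temperature) measured after PGC/ERR cells had 18 h at 37 C with pinned compound (23 nL in DMSO). Cells had been seeded at 2,000 per well and pre-incubated 6 h.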

[18] = qHTS assay to identify small molecule agonists of H2AX - cell viability counter screen (AID 1224847; calls by dose curve;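 also: wild-type CHO-K1 cells; top concentration of the series differs between compounds; nearly all actives have a fitted effect of over 30% in size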)
In short: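 Cells plated first: CHO-K1, 1000 per well in 10% FBS medium, incubated overnight at 37C. Then 15-point compound titration added (final DMSO 0.76%) for 3 hr. Finally CellTiter-Glo added and luminescence read.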

[19] = qHTS RealTime-Glo MT Cell Viability Assay in HEK293 cells - 32 hour (AID 1224868); also: nearly all actives have a fitted effect of over 50% in size; also: potency is read from the fitted curve at half-maximal effect
In short: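 Homogeneous bioluminescent viability format in HEK293 cells (600 cells/well). Following 5 h at 37 C/5% CO2, 23 nL compound was pintooled; the signal was measured repeatedly during 40 h incubation.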

For CCC(=O)C(=O)CC, the Potency [1] was “inactive”, the Potency [2] was “inactive” and the Potency [3] was “inactive”. For the same compound, the Potency [4] was “inactive”, the Potency [5] was “inactive” and the Potency [6] was “inactive”. For the same compound, the Potency [7] was “inactive”, the Potency [8] was “inactive” and the Potency [9] was “inactive”. For the same compound, the Potency [10] was “inactive”, the Potency [11] was “inactive” and the activity change, positive = activation ([12]; at 92.4 µM (top of the series)) was -15.7% (inactive). For the same compound, the Potency [13] was “inactive”, the Potency [14] was “inactive” and the Potency [15] was “inactive”. For the same compound, the Potency [16] was “inactive”.
For Oc1c(I)cc(Cl)c2cccnc12, the Potency [1] was “inactive”, the Potency [2] was “inactive” and the Potency [3] was “inactive”. The Potency [5] was 27.3 µM (active), the Potency [6] was “inactive” and the Potency [17] was “inactive”. For the same compound, the Potency [8] was “inactive”, the Potency [18] was “inactive” and the Potency [11] was 19.3 µM (active) and 11.9 µM (active). For the same compound, the activity change, positive = activation ([12]; at 42.5 µM (top of the series)) was -30.5% (inactive), the activity change, positive = activation ([12]; at 92.4 µM (top of the series)) was -54.8% (inactive) and the Potency [13] was “inactive”. The Potency [19] was 24.5 µM (active), the Potency [14] was “inactive” and the Potency [15] was “inactive”. For the same compound, the Potency [16] was 12.3 µM (active) and inactive.
In the case of Cc1cc(C(C#N)c2ccc(Cl)cc2)c(Cl)cc1NC(=O)c1cc(I)cc(I)c1O (stereo unspecified), the Potency [1] is reported as “inactive”, the Potency [2] is reported as “inactive” and the Potency [3] is reported as “inactive”. The Potency [5] was “inactive”, the Potency [17] was “inactive” and the Potency [8] was “inactive”. The Potency [9] was “inactive”, the Potency [11] was 26.6 µM (active) and the activity change, positive = activation ([12]; at 42.5 µM (top of the series)) was -52.3% (inactive). For the same compound, the Potency [13] was “inactive”, the Potency [19] was “inactive” and the Potency [14] was “inactive”. The Potency [15] was “inactive” and the Potency [16] was “inactive”.
